Results filed as inconclusive are left out. Activity calls are given as the source filed them. How the source made its calls: active means hit-call score of the fitted dose curve at least 0.9, where 1 is the maximum; inconclusive means response in the unintended direction; inactive means score below 0.9.
Assay: ACEA_ER_AUC_viability: ACEA Biosciences xCELLigence Real-Time Cell Analysis on Estrogen Receptor Agonism for Viability (AID 2283782);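 further: hit means loss of impedance signal meaning reduced cell growth or viability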
How it was run: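 Continuous-exposure impedance cell analysis uses T-47D cells in charcoal-stripped serum, eight 1:4 dilutions topping at 100 uM final, biological duplicate. Area under the growth curve at 80 h is fitted against DMSO baseline.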

| Compound | outcome | AC50 |
| --- | --- | --- |
| COC(=O)c1cccnc1 | inactive | – |
| C=CC(=O)OCCC#N | – | 66.7 µM (active) |
| CCCCCCCCCCCCCCCC(=O)OC/C=C(C)/C=C/C=C(C)/C=C/C1=C(C)CCCC1(C)C | – | 40 µM (active) |
| COC(=O)c1ccc(OC)cc1 | inactive | – |
| CCOC(=O)CCc1ccccc1 | inactive | – |
| CCCCN(CCCC)C(=O)N(CCCC)CCCC | – | 80.4 µM (active) |
| C=C(C)C1CC=C(C)C(=O)C1 (stereo unspecified) | – | 68.2 µM (active) |
| CCC(=O)OCCOc1ccccc1 | inactive | – |
| CC=Cc1ccc(OC)c(OC)c1 | inactive | – |
| C1=CC2C3C=CC(C3)C2C1 (stereo unspecified) | inactive | – |
| ClC(c1ccccc1)(c1ccccc1)c1ccccc1 | – | 82.6 µM (active) |
| O=[N+]([O-])c1cccc(Cl)c1 | inactive | – |
| CCCC[O][Al]([O]CCCC)[O]CCCC | – | 59.3 µM (active) |
| COC(=O)c1ccc([N+](=O)[O-])cc1 | – | 80.2 µM (active) |
| CCCCCc1ccco1 | – | 35 µM (active) |
| CCCC(=O)c1ccccc1 | inactive | – |
| CN(C)C(=O)Nc1ccc(Oc2ccc(Cl)cc2)cc1 | inactive | – |
| C=CC(C)C#N (stereo unspecified) | inactive | – |

| Compound | outcome | AC50 |
| --- | --- | --- |
| CN(C)C(=S)SC(=S)N(C)C | – | 90.3 µM (active) |
| CCCC(=O)OCCc1ccccc1 | – | 25.7 µM (active) |
| CC(=O)C1(C)CC2=C(CCCC2(C)C)CC1C (stereo unspecified) | – | 50 µM (active) |
| COC(C)(C)CCCC(C)CC=O (stereo unspecified) | – | 50 µM (active) |
| C=C(C)CNCC | – | 25.7 µM (active) |
| Cc1ccc(OC(=O)c2ccccc2O)cc1 | – | 50 µM (active) |
| COc1ccc(CCC(C)=O)cc1 | inactive | – |
| CC1(C)COCN1 | – | 32.1 µM (active) |
| NCC1CCCC(CN)C1 (stereo unspecified) | inactive | – |
| C=C(C)C(=O)OCC(CC)(COC(=O)C(=C)C)COC(=O)C(=C)C | inactive | – |
| c1ccc(CN(Cc2ccccc2)Cc2ccccc2)cc1 | – | 89 µM (active) |
| CC(=O)OCCCc1ccccc1 | inactive | – |
| O=C1CCCC=CCCCCCCCCCC1 | – | 84.1 µM (active) |
| N#Cc1cscn1 | inactive | – |
| NC(=S)NNC(N)=S | inactive | – |
| O=C1OC2(c3ccccc31)c1ccc(O)c(Br)c1Oc1c2ccc(O)c1Br | inactive | – |
| CCc1ccc(O)c(OC)c1 | inactive | – |
| CC(C)=CCCC(C)CCOC=O (stereo unspecified) | – | 50 µM (active) |

Reference: PubChem BioAssay (EPA / NIEHS)
